In all, about 16,000 compounds went through this assay and about 5,700 (36%) were called active. Not shown: some 24% with an inconclusive outcome. The call rests on the fitted dose curve; in most records, active means well fitted curve in the direction sought with a large enough effect; inconclusive means small, poorly fitted or top-dose-only effect, or effect the other way; inactive means no such curve, though single readings can be large or run the other way. The list shows a part of the results.
target: Cytochrome P450 1A2 (Homo sapiens) (UniProt P05177); assay: Cytochrome panel assay with activity outcomes; details: recombinant CYP, pro-luciferin dealkylation, luminescence, p450-cyp1a2; series mostly up to 57.1 µM; activity, negative = inhibition: at the top concentration
Sequence (P05177 whole entry, looked up): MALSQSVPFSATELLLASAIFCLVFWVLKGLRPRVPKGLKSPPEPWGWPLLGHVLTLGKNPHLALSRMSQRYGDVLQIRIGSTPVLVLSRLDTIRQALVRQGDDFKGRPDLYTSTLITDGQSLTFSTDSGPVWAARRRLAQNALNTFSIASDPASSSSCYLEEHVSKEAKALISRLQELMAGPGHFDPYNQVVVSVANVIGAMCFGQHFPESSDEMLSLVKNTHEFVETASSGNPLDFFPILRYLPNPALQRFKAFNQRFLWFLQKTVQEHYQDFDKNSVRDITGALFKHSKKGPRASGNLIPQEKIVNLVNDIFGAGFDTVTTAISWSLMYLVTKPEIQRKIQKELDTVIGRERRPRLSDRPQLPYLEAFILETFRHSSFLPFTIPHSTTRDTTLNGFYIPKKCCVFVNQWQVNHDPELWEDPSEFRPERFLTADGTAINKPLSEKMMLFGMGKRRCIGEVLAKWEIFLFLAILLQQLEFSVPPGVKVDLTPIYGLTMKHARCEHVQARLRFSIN
On the % scale 0 is the no-effect control and ±100 the full control effect.

Compound | activity, negative = inhibition | AC50
CN(C)c1ccc(-c2cc(NCc3ccccc3)ncn2)cc1 |  | 1 µM (active)
CN(C)c1cc[n+](CC(=O)Nc2cc(C(F)(F)F)ccc2Cl)cc1 | -18.9% (inactive) | 
Cc1noc(C)c1-c1nccc(Nc2ccc(F)cc2)n1 |  | 0.398 µM (active)
COC(=O)c1[nH]c2ccc(Br)cc2c1NC(=O)CN1CCN(C2CCCCC2)CC1 |  | 12.6 µM (active)
O=C(CCC1CCCCC1)Nc1c2c(nn1-c1ccc(F)cc1)CS(=O)(=O)C2 |  | inactive
COc1ccc(CCNc2nc(-c3cccnc3)cs2)cc1OC |  | 0.355 µM (active)
O=C(c1ccco1)N1CCC2(CC1)CN(Cc1cc(C(F)(F)F)cc(C(F)(F)F)c1)C2 | -6.44% (inactive) | 
COc1cccc(=O)c2c(C)n(-c3cc(C)cc(C)c3)c(C)c12 |  | 10 µM (active)
CC(C)Cc1nnc(NC(=O)c2ccc([N+](=O)[O-])cc2)s1 | -16.6% (inactive) | 
CCOC(=O)c1cnc2cc(-c3ccc(C)cc3)nn2c1-c1ccccc1 |  | 2.24 µM (active)
O=C1C=C[C@@H](O)[C@H]2[C@@H]3C(=O)N(c4cccc(Oc5ccccc5)c4)C(=O)[C@@H]3CC[C@H]12 | -5.61% [at 11.4 µM] (inactive) | 
CCCC(=O)n1nc(-c2cccnc2)nc1N |  | 5.01 µM (active)
O=C(CN1C(=O)NC2(CCCCCC2)C1=O)N1CCN(S(=O)(=O)c2ccc(Cl)cc2)CC1 | -8.91% (inactive) | 
N#Cc1ccc(CN2CCC3(CC2)CCN(C(=O)c2csnn2)CC3)cc1 | 12.3% (inactive) | 
CC(C)NC1(C(N)=O)CCN(Cc2ccccc2)CC1 | 7.61% [at 2.29 µM] (inactive) | 
CC(C)[C@H](NC(=O)OC(C)(C)C)[C@@H](O)CC(=O)C(C)(C)C | 0.674% [at 11.4 µM] (inactive) | 
O=C(NNC(=O)C1CC(c2cccnc2)=NO1)Nc1cccc(F)c1 (stereo not given) |  | 14.1 µM (active)
CCN1CCN(c2nc3c(c(=O)[nH]c(=O)n3C)n2CCCSc2ncccn2)CC1 | 4.05% (inactive) | 
Cc1csc(NC(=O)Cc2c[nH]c3ccccc23)n1 |  | 11.2 µM (active)
CS(=O)(=O)N1CCC2(CCCN(C(=O)Nc3cccc(C#N)c3)C2)CC1 | 4.7% (inactive) | 
COc1ccc(OCc2nnc(SCC(=O)O)n2N)cc1 | -20.8% (inactive) | 
Cc1cccc(CNc2ccnc(-c3cccnc3)n2)c1 |  | 0.126 µM (active)
C=C(CC1([C@@H](NP(=O)(c2ccccc2)c2ccccc2)[C@H]2C[C@@H]2CCCC)CC1)c1ccccc1 | -15.8% (inactive) | 
O=C(O)c1nc2nc(Cl)c(Cl)nc2[nH]1 | -18.2% [at 11.4 µM] (inactive) | 

Compound | activity, negative = inhibition | AC50
COC(Cn1c(C)c(C(C)=O)c(C(C)=O)c1C)OC | -7.78% (inactive) | 
O=C(NCCN1CCN(Cc2ccccc2)CC1)C1c2ccccc2C(=O)N2CCc3ccccc3C12 (stereo not given) | -14% (inactive) | 
CCOCCCn1cnc2c([nH]c3cc(OC)ccc32)c1=O |  | 2 µM (active)
CN(C)c1ccc(-c2ccc3ncnc(NCc4ccccc4)c3c2)cc1 |  | 0.501 µM (active)
Cc1noc(C)c1-c1cc(NC2CC2)ncn1 |  | 0.316 µM (active)
C[C@@H]1/C=C\CC(=O)OC[C@H](C)C(=O)N[C@@H](C)C(=O)OC1 | -0.299% [at 11.4 µM] (inactive) | 
Cc1oc(=O)c(NC(=O)c2ccccc2)cc1C(=O)c1ccccc1 |  | 12.6 µM (active)
CCOC(=O)[C@@]12C[C@@H]1/C(=N/O)c1ccccc1O2 |  | 3.98 µM (active)
CN(C)Cc1ccccc1-c1cncnc1NC1CC1 |  | 15.8 µM (active)
CCOc1cc(NC(=S)NCC2CCCO2)c(OCC)cc1NC(=O)c1ccccc1C (stereo not given) | -29.8% (inactive) | 
C/C(=N/NC(=O)c1ccc(NC(=O)c2ccc(F)cc2)cc1)c1ccccc1 | -8.1% (inactive) | 
Cc1cccc(NS(=O)(=O)c2c(C)n[nH]c2C)c1 | -19.9% (inactive) | 
COc1c(/C=N/Nc2ccc([N+](=O)[O-])cc2[N+](=O)[O-])c(C)nn1-c1ccccc1 | -16.9% (inactive) | 
Cn1c(=O)c(-c2ccc(Cl)cc2)nc2cnc(N3CCOCC3)nc21 |  | 2.51 µM (active)
COC(=O)Cn1c(=O)c2c(nc(Br)n2Cc2ccccc2Cl)n(C)c1=O | -11.9% (inactive) | 
COC(=O)c1ccc(Oc2nc(N(C)C)nc(N3CCOCC3)n2)cc1 |  | 3.55 µM (active)
O=C1C=CC(=Nc2cccc3c(N=C4C=CC(=O)O4)cccc23)O1 | -14% [at 11.4 µM] (inactive) | 
COC(=O)[C@@H](NC(=O)Nc1ccc(C(C)=O)cc1)C(C)C | -4.26% (inactive) | 
CC1CCCC(C)N1CC(O)COCC1COc2ccccc2O1 (stereo not given) | 8.29% (inactive) | 
CCOC(=O)c1cc(-c2ccc(Cl)cc2)nc2c1c(C)nn2CCC#N |  | 0.891 µM (active)
CN(C)c1ccc(-c2nccc(NCc3ccccc3)n2)cc1 |  | 1.26 µM (active)
COc1ccc2[nH]cc(CCNc3nc(-c4ccccc4OC)nc4ccccc34)c2c1 |  | 6.31 µM (active)
O=C1CC(N2CCN(CCc3ccccn3)CC2)C(=O)N1c1ccc(Cl)cc1 (stereo not given) | -11.7% (inactive) | 
Cc1ccc(/C=C/c2ccc(=O)n(Cc3ccc(Cl)cc3Cl)n2)cc1 |  | 10 µM (active)

Compound | activity, negative = inhibition | AC50
CC(C)NC(=O)N1CCCC2(CCN(C(=O)c3ccncc3)CC2)C1 | -0.498% (inactive) | 
COc1cccc(Cn2c(=O)c(-c3cn(C)c4ccccc34)nc3cncnc32)c1 |  | 1 µM (active)
CC(C)CO/N=C1/C[C@@H](O)[C@@H](O)[C@@H]2[C@H]3C(=O)N(c4ccc(F)cc4F)C(=O)[C@@H]3CC[C@@H]12 | -0.174% [at 11.4 µM] (inactive) | 
CN(CC(=O)O)CC(=O)O | -5.93% [at 2.29 µM] (inactive) | 
O=C(O)Cc1ccc(O)c(O)c1 | -11.2% (inactive) | 
Cn1sc(NC(=O)c2ccccc2Cl)nc1=O | -20.9% (inactive) | 
Cc1ccc(-c2csc(N3CCC(NS(=O)(=O)c4ccc5c(c4)OCCO5)CC3)n2)cc1 |  | 5.01 µM (active)
CN1CCN(c2ccnc(-c3ccoc3)n2)CC1 |  | 12.6 µM (active)
Cc1cc(NCc2ccccn2)ccc1Br |  | 4.47 µM (active)
CCNc1ncc2nc(-c3cc(F)cc(F)c3)c(=O)n(C)c2n1 |  | 2 µM (active)
COc1ccc(NC(=O)CSc2ccc3c4c(cccc24)C(=O)c2ccccc2-3)cc1 |  | 1.58 µM (active)
COc1cccc(-c2cc(C(F)(F)F)n3ncc(S(=O)(=O)c4ccccc4)c3n2)c1 | -19.7% (inactive) | 
COc1ccc(Cl)cc1C(=O)NCCc1ccc(S(=O)(=O)NC(=O)NC2CCCCC2)cc1 | -2.36% [at 25.6 µM] (inactive) | 
O=C(O)CNC(=O)[C@@H](CS)Cc1ccccc1 | -8.2% (inactive) | 
O=c1c(-c2ccc(F)c(F)c2)nc2cncnc2n1C1CC1 |  | 0.1 µM (active)
Cc1ccc(CCN2CC(C(=O)NCCN3CCCCCC3)CC2=O)cc1 (stereo not given) | -17% (inactive) | 
O=C(O)c1ccccc1-c1ccccc1C(=O)Nc1ccc2c(c1)Cc1ccccc1-2 | -7.14% [at 2.29 µM] (inactive) | 
CC12CC[C@@H]3c4ccc(OP(=O)(O)O)cc4CCC3C1CCC2=O (stereo not given in full) | -13.4% [at 2.29 µM] (inactive) | 
O=C(Nc1ccc(Cl)c(Cl)c1)N1CCC(N2CCCCC2)CC1 | -19.8% (inactive) | 
COc1cc(/C=C(/NC(=O)c2ccccc2Cl)C(=O)O)cc(OC)c1OC | -2.92% (inactive) | 
CCc1nnc(NC(=O)CCC(=O)NCc2ccccc2OC)s1 | 11% (inactive) | 
CCCCOC(=O)CCc1c(C)[nH]c(=O)c(C#N)c1C | -29.7% (inactive) | 
Cc1cc(C2(c3cc(C)c(O)c(C(=O)O)c3)OS(=O)(=O)c3ccccc32)cc(C(=O)O)c1O | -9.3% [at 11.4 µM] (inactive) | 
CN(C)c1nc(-c2cccnc2)nc2ccccc12 |  | 0.126 µM (active)

Compound | activity, negative = inhibition | AC50
Cc1cccc(C)c1NC(=O)/C(C#N)=C/c1cccs1 |  | 12.6 µM (active)
CCn1c(SCC(=O)Nc2sc3c(c2C#N)CCC(C(C)(C)C)C3)nnc1-c1ccco1 (stereo not given) | -14.1% (inactive) | 
Cc1nn(CC(O)COc2ccc3c(c2)CCC3)c(C)c1Br (stereo not given) |  | 12.6 µM (active)
C[N+]1(C)CCC(OC(=O)C(c2ccccc2)c2ccccc2)CC1 | 7.34% (inactive) | 
N#Cc1c(-n2ccnc2)cccc1-n1ccnc1 |  | 2.51 µM (active)
CN1CCN(c2ncncc2-c2ccc(N(C)C)cc2)CC1 |  | 12.6 µM (active)
Cc1ccc(S(=O)(=O)ON=C2CCN(S(=O)(=O)c3ccccc3)CC2)cc1 | 13.2% (inactive) | 
Cc1ccccc1NC(=O)OCc1cn(-c2ccc(Cl)cc2)nn1 |  | 0.447 µM (active)
O=C1CCCN1c1ccc(S(=O)(=O)Oc2cccc(Cl)c2)cc1[N+](=O)[O-] |  | 15.8 µM (active)
CCCCC#Cc1nc(N)c2ncn([C@@H]3O[C@@H](C(=O)NCC)[C@H](O)[C@@H]3O)c2n1 | -3.78% (inactive) | 
C=CCNC(=O)c1ccc2nc(-c3ccccc3)c(-c3ccccc3)nc2c1 |  | 15.8 µM (active)
O=C(c1cccc(F)c1)N1CCC[C@@]2(CCN(c3cccc(-c4ccccc4)c3)C2)C1 |  | 15.8 µM (active)
COC(=O)[C@@H]1O[C@@H](SCCN)[C@@H](O)[C@H](O)[C@H]1O | 10.2% [at 2.29 µM] (inactive) | 
O=c1[nH][nH]c(C(F)(F)F)c1C=Nc1ccccc1Cl |  | 14.1 µM (active)
CC1=NN(c2ccccc2)C(=O)C1 |  | 12.6 µM (active)
Cc1cccc(NC(=O)c2cc(=O)c3ccccc3o2)n1 |  | 2 µM (active)
Cn1c(=O)c(-c2ccc(F)cc2)nc2cnc(N3CCOCC3)nc21 |  | 2.51 µM (active)
CCOC(=O)N/N=C1/C[C@@H](O)[C@@H](O)[C@@H]2[C@@H]3C(=O)N([C@@H](C)c4ccccc4)C(=O)[C@H]3CC[C@@H]12 | 3.79% [at 11.4 µM] (inactive) | 
O=S(=O)(N/N=C\c1cn(-c2ccccc2)nc1-c1ccccc1)c1ccccc1 |  | 3.55 µM (active)
O=C(Nc1ccccc1)N1CC2(CCN(C(=O)c3ccco3)CC2)C1 | 6.85% (inactive) | 
CC(C)C(=O)N[C@@H]1CCCN1C(=O)/C=C\c1ccccc1 | 0.0238% [at 11.4 µM] (inactive) | 
O=C(C(Cc1ccccc1)N1C(=O)C2C3CCC(C3)C2C1=O)N1CCCCC1 (stereo not given) | 10.3% (inactive) | 
N[C@@H](Cc1[nH]nc2ccccc12)C(=O)O | -19.1% [at 11.4 µM] (inactive) | 
